Sampled rows, rich in hits. Any-hit rate of the full collection: about 3.1%.
Beta cell apopt – inhibitors of cytokine-induced beta cell apoptosis, primary screen, luminescence. hit rate 0.8% among 300,000. protection from apoptosis, % (test concentration not listed). INS-1E cytokine-induced death, ATP luminescence, 48 h; percent of positive-control rescue, neutral wells zero;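 active means Every replicate reaches about 75%, or at least half do and their mean reaches it too, limit read from the data; inconclusive means At least half of replicates reach the limit but their mean does not; inactive means Under half of replicates reach the limit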;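 further: 0% = cytokine-treated negative control wells and 100% = positive control rescue; higher means more ATP so stronger rescue from cytokine killing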
PP5 primary – PP5 phosphatase inhibitors, primary screen, biochemical, fluorescence. AID 1987, 2009. purified PP5c, OMFP substrate fluorescence. Serine/threonine-protein phosphatase 5 (Homo sapiens), P53041. hit rate 0.18% among 320,000. inhibition, % at 6.7 µM;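 active means inhibition above the campaign's mean inhibition across all tested compounds plus 3 SD, cut at about 9.5% in these data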;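 further: 0% = DMSO only and 100% = 100 µM cantharidin control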
CSC inhib – cancer stem cell viability inhibitors, primary screen, luminescence. hit rate 1.1% among 300,000. AID 2717, 2010. inhibition, % at 7.5 µM. cancer stem cell-like cells viability; in the data active means inhibition above about 75%; inconclusive means no clear call, values can overlap the other calls; tested in HMLE shEcad cells
SKKanGAS inh – S. pyogenes SKKanGAS growth inhibitors in kanamycin, primary screen, streptokinase expression inhibitor project, SKKanGAS strain, BacTiter-Glo luminescence; 6 h; inhibition, % at 7.5 µM; hit rate 1.3% among 300,000; AID 1662, 2009;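 active means mean replicate score, as percent of positive control median, at least 50; inconclusive means mean below 50 but one replicate at or above 50; inactive means mean and every replicate below 50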;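 further: strain carries kanamycin resistance gene driven by streptokinase promoter and grows in 40 µg/ml kanamycin; loss of luminescence reflects streptokinase promoter inhibition or plain growth inhibition; 0% = median of DMSO wells and 100% = positive control at its reference dose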
PP1 inh – PP1-alpha phosphatase inhibitors, primary screen, counter-screen for PP5 inhibitor project, biochemical, fluorescence, OMFP substrate, single point | Serine/threonine-protein phosphatase PP1-alpha catalytic subunit (Homo sapiens), P62136 | purified PP1alpha | hit rate 0.9% among 320,000 | inhibition, % at 6.7 µM | AID 2235, 2010;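 active means inhibition above the mean inhibition of all tested compounds plus 3 SD, computed separately for each screening campaign, cut at about 15% in these data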
Target sequence (P62136 whole entry, looked up): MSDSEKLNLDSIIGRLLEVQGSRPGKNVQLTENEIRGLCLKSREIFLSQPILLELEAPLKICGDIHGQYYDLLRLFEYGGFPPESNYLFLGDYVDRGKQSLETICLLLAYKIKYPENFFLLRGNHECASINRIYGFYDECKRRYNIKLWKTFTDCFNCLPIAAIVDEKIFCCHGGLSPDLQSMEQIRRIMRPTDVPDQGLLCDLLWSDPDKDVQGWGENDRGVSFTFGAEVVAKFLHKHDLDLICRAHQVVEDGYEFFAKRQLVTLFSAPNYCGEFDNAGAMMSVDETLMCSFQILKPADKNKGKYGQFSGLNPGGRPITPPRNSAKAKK
Numbers without * were called inactive; u = inconclusive; x = no result shown; ! = not active in a repeat.

SMILES | Beta cell apopt | PP5 primary | CSC inhib | SKKanGAS inh | PP1 inh
Cc1cccc(NC(=S)N/N=C/c2ccc([N+](=O)[O-])s2)c1 | 103* | 4 | 125* | 101* | 6
Cc1ccc(OC(C)C(=O)Nc2ccccc2C(=O)N2CCN(C)CC2)cc1 (stereo not given) | -5 | -1 | -8 | 0 | -3
Cn1c(NCc2ccco2)nc2c1c(=O)n(Cc1ccc(Cl)c(Cl)c1)c(=O)n2C | 7 | 1 | 23 | 59* | 0
Cc1cccc(NC(=O)c2nc[nH]c2C(=O)NCCCNC(=O)c2[nH]cnc2C(=O)Nc2cccc(C)c2)c1 | -6 | x | 77* | x | x
COc1ccc(S(=O)(=O)N(CC(=O)NC2CCCCC2)c2ccc(F)cc2)cc1 | 1 | 0 | -2 | 6 | -4
O=C1NC(=O)/C(=C/C(=O)N2CCOCC2)S1 | -15 | 2 | -1 | -6 | -1
COc1ccc(-c2nnc(NC(=O)C3CCCN3S(=O)(=O)c3cccs3)o2)cc1 (stereo not given) | -7 | 1 | x | 56* | -1
COC(=O)C(C)NC(=S)N1CCN(c2c(F)cc3c(=O)c(C(=O)O)cn(C4CC4)c3c2OC)CC1C (stereo not given) | -4 | 3 | -9 | 95* | 16*
N#Cc1c(-c2cccs2)cc(-c2ccccn2)nc1N | 7 | 4 | -9 | 30 | 16*
COc1cc(/C=C2/CCC/C(=C\c3cc(O)c(OC)c(Cl)c3)C2=O)cc(Cl)c1O | 9 | 4 | 119* | 43 | 2
CCOc1ccc(-c2csc(/C(C#N)=C\c3ccc(O)c([N+](=O)[O-])c3)n2)cc1 | 74 | 5 | 108* | 101* | 6
Cc1ccc(O)c(NC(=S)NC(=O)c2ccc(-c3ccc(Cl)cc3)o2)c1 | u | 4 | -2 | 96* | 7
CCNC(=S)N/N=C(\C)c1cc2ccccc2o1 | 2 | 0 | x | -2 | 0
O=C(CCC(=O)Nc1ccc(F)cc1)N/N=C/c1ccc(O)cc1O | 1 | 3 | 29 | -11 | 1
O=C(COCc1cc(-c2ccc3c(c2)OCO3)on1)N1CCN(c2cccc(C(F)(F)F)c2)CC1 | -13 | 6 | 119* | 11 | 4
Cc1cc(S(=O)(=O)N2CCCCC2)ccc1OCC(=O)N1CCOCC1 | -2 | 3 | 18 | 15 | 1
COc1ccc(C(CC(=O)N2CCCC(C)C2)c2c(OC)cc(OC)c3c(-c4ccccc4)cc(=O)oc23)cc1 (stereo not given) | 1 | 4 | 6 | 67* | 8
CCc1ccc2c(c1)C1(NN=C(c3ccc(C)cc3)S1)C(=O)N2 (stereo not given) | 50 | 2 | 9 | 80* | 5
Cc1ccc(CN(Cc2ccco2)S(=O)(=O)c2ccc(S(=O)(=O)NCC3CCCO3)cc2)cc1 (stereo not given) | 4 | 1 | 24 | -5 | 1
C#CCOCCOCCOCCNc1nc(N2CCN(C(=O)C(Cc3cc4ccccc4[nH]3)n3cc(C(N)C(C)CC)nn3)CC2)nc(N2CCN(C(=O)C(Cc3cc4ccccc4[nH]3)n3cc(C(N)C(C)CC)nn3)CC2)n1 (stereo not given) | -10 | 4 | -7 | 2 | 27*
CCOC(=O)C(=O)Nc1cc(C)on1 | 0 | 1 | 5 | -3 | -1
CCc1ccc(NC(=O)NCC2CCN(Cc3cccc(Cl)c3)CC2)cc1 | -2 | 2 | 3 | 8 | 3
CCOC(=O)c1cccc(NC(=O)CSc2nncn2-c2ccccn2)c1 | -2 | 1 | -8 | -3 | 0
CC(C)C1Cc2c(sc3[nH]c(=S)n(Cc4ccccc4)c(=O)c23)CO1 (stereo not given) | 16 | 2 | 139* | 82* | -4
Cc1ccc(C)c(NC(=O)C(OC(=O)c2ccc(NC(=O)CC#N)cc2)c2ccccc2)c1 (stereo not given) | x | 3 | 17 | 42 | 9
SMILES | Beta cell apopt | PP5 primary | CSC inhib | SKKanGAS inh | PP1 inh
CC12CCC(C(=O)N(CSC(=S)N/N=C\c3ccccc3O)C1=O)C2(C)C (stereo not given) | 24 | 3 | x | 108* | 2
O=C(NCCCNC(=O)c1ccccn1)c1ccc(F)cc1 | -2 | 4 | -3 | 1 | 3
CCOC(=O)N1CCN(CCC(=O)Nc2cccc(Br)c2)CC1 | 2 | 0 | -5 | -2 | 18*!
Cc1cc(C)n(-c2nc(NCCC(C)C)c3c4c(sc3n2)COC(C)(C)C4)n1 | x | x | x | 65* | x
Cn1ccnc1SCC(=O)NC1(C#N)CCCCC1 | -4 | 1 | -10 | -6 | -5
N#CC1(NC(=O)CN2c3cccc4cccc(c34)S2(=O)=O)CCCCC1 | -1 | 1 | -7 | 0 | -3
Cc1cccc(NC(=O)c2nc[nH]c2C(=O)N[C@@H](CC(C)C)C(=O)OCc2ccccc2)c1 | -5 | 8 | x | 92* | 6
CC(C)Oc1ccc(C(=O)Nc2nnc(C3=COCCO3)o2)cc1 | x | -1 | 22 | 73* | 3
Cc1cccc(S(=O)(=O)c2c(N)n(/N=C/c3ccccc3)c3nc4ccccc4nc23)c1 | 10 | 2 | 14 | 28 | -2
O=C(Nn1cnnc1)c1ccc(F)cc1 | 1 | 1 | -15 | -11 | 0
CCCOc1ccc2c3c(c(=O)oc2c1OCCC)CCCC3 | 100* | -1 | x | -9 | 5
Cc1ccc(NC(=O)C2CCCC2)c(Br)c1 | -4 | 2 | -6 | -6 | -8
COc1ccccc1C(=O)NNC(=S)NC(=O)c1ccco1 | 84* | 4 | x | 65* | 0
CCc1ccc(C2CC(c3cccc(Cl)c3)n3nc(N)nc3N2)cc1 (stereo not given) | 105* | 2 | 4 | 21 | 5
O=[N+]([O-])c1ccc(-c2nn(-c3ccccc3)cc2/C=N/n2c(-c3ccncc3)n[nH]c2=S)cc1 | -5 | -1 | 12 | 17 | -1
COc1ccc2nc(SCC(=O)NC3(C#N)CCCCC3)[nH]c2c1 | -1 | 1 | -3 | 3 | -5
Cc1ccc(Cc2cnc(N3C(=N)SC(c4ccccc4)C3=O)s2)cc1 (stereo not given) | 0 | 0 | 30 | 104* | 9
Cc1nn(-c2ccccc2)c(N)c1-c1ccccc1 | -3 | 0 | 7 | 1 | -1
NNC(=O)c1nn(-c2ccc(Cl)cc2)cc1O | 75* | -1 | -9 | -1 | 4
Cc1cc2nc(N3C(=O)CNC3=S)sc2cc1C | 20 | -1 | 42 | 85* | 3

Screening results (PubChem)
